# From PubChem BioAssay AID709 (SRMLSC, 2007)
# Hit rate of the full screen: of about 65,000 compounds, about 3,600 (5.5%) were called active.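 The calls were made as follows: active = at 10 µM, mean starting fluorescence two-fold or more over control wells; inactive = the rest.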 The list comes from a sample in which actives are over-represented; it also holds similar structures and randomly drawn compounds.
# Experiment: intrinsic fluorescence of library compounds, ex339/em460 – biochemical, MLSMR library, data from DPM-DC assay, artefact control, profiling panel (AID 709);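 also: signal is the first read of a kinetic run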
# Conditions: compound autofluorescence, ex339/em460 nm, NADH buffer; at 10 µM; stronger effect = higher value; 1 = no-compound wells, NADH background
row,Structure (SMILES),fluorescence fold increase
1,Cn1nnnc1SCc1cc(=O)[nH]c2ccccc12,1.06 (inactive)
2,CC1CN(C2CCN(C(=O)COc3ccccc3)CC2)CC(C)O1 (stereo unspecified),1.1 (inactive)
3,O=C(Nc1ccc(S(=O)(=O)N2CCCCC2)cc1)c1cnccn1,1.14 (inactive)
4,COc1ccc2oc(C)c(NC(C)=O)c2c1,1.06 (inactive)
5,CCOC(=O)c1ccc(CS(=O)c2ccc(Cl)cc2)o1 (stereo unspecified),1.02 (inactive)
6,Cc1cccc(NC(=O)CN2CCCN(S(=O)(=O)c3ccc(Br)s3)CC2)c1,1.1 (inactive)
7,Cc1nc2ccccc2c(=O)n1CCCn1ccnc1,1.18 (inactive)
8,Cc1cccc(N=C2NC(=O)CS2)c1C,1.01 (inactive)
9,CC(C)(C)n1nnc(CCc2nnn(C(C)(C)C)n2)n1,1.09 (inactive)
10,O=C(O)C1CCCCC1C(=O)Nc1ccc(Cl)cc1 (stereo unspecified),1.08 (inactive)
11,COc1ccc(Nc2oc(-c3ccccc3Cl)nc2C#N)cc1,2.11 (active)
12,COc1ccc(CCN(Cc2cc3cccc(C)c3[nH]c2=O)C(=O)N2CCCC2)cc1OC,1.08 (inactive)
13,COCCn1nnnc1CN1CCC(NC(=O)Nc2cccc(OC)c2)CC1,1.05 (inactive)
14,COC(=O)c1cn(CC(=O)NCc2cccs2)c2ccccc12,1.12 (inactive)
15,COc1ccccc1Oc1ccc(S(=O)(=O)Nc2cccnc2)cc1,1.1 (inactive)
16,CCOc1cccc(=O)c2c(C)n(CC3CCCO3)c(C)c12 (stereo unspecified),1.05 (inactive)
17,CCOc1ccc2[nH]c(=O)c(CN(Cc3nnnn3Cc3ccccc3)CC3CCCO3)cc2c1 (stereo unspecified),2.24 (active)
18,COc1ccc(S(=O)(=O)N2CCCC2)c(C)c1C,1.06 (inactive)
19,Cc1cc(/C=N/n2cnnc2)c(C)n1-c1ccc2ncccc2c1,1.05 (inactive)
20,COCCNc1nc(-n2nc(C)cc2C)nc2sc3c(c12)CCCC3,3.57 (active)
21,Fc1cc(F)c2nc(N3CCOCC3)sc2c1,1.07 (inactive)
22,COc1ccc(-c2cc(C(F)(F)F)n3nc(C(=O)N4CCOCC4)c(Cl)c3n2)cc1,1.17 (inactive)
23,O=C1C2(c3ccccc3)CN(CCCO)CC1(c1ccccc1)CN(CCCO)C2,1 (inactive)
24,Cc1c(C)c2cc3c4c(oc3c(C)c2oc1=O)CCCC4,1.64 (inactive)
25,CC(=O)N1CC2(C)CN(C(C)=O)CC(C)(C1)C2=O,1.11 (inactive)
26,C[N+]1(CCNC(=O)/C=N/O)CCCCC1,1.1 (inactive)

row,Structure (SMILES),fluorescence fold increase
1,CC(C)NS(=O)(=O)c1ccc(NC(=O)c2cccnc2)cc1,1.03 (inactive)
2,O=C(O)C1CCN(S(=O)(=O)N2CCOCC2)CC1,1.1 (inactive)
3,Cc1ccc(S(=O)(=O)NCCN2CCOCC2)cc1C,1.15 (inactive)
4,CCCCC(=O)Nc1ccc2c(c1)OCCO2,1.08 (inactive)
5,Cc1ccc(Cn2c(C)nc3c(c2=O)c2nc4ccccc4nc2n3Cc2ccco2)cc1,2.34 (active)
6,O=C(NC1CCCCC1)c1ccc2c(=O)n(CC3CCCO3)c(=O)[nH]c2c1 (stereo unspecified),2.11 (active)
7,COc1ccc(S(=O)(=O)Nc2ccc3c(c2)OCO3)cc1Cl,1.03 (inactive)
8,Cc1ccc(C(CC(=O)O)Nc2nc(N3CCCCC3)nc(N3CCCCC3)n2)cc1 (stereo unspecified),1.14 (inactive)
9,Cc1cccn2c(=O)c3cc(C#N)c(=O)n(CCCN4CCOCC4)c3nc12,3.03 (active)
10,CC(=O)NC(Cc1ccc(F)cc1)C(=O)O (stereo unspecified),1.02 (inactive)
11,C#CCNc1nc(C(C)C)nc2c1nnn2Cc1ccccc1F,1.04 (inactive)
12,c1coc(CNc2ncnc3ccccc23)c1,1.1 (inactive)
13,Cc1nc2c(c(=O)n1Cc1ccco1)c1nc3ccccc3nc1n2Cc1ccccc1,2.65 (active)
14,CCOC(=O)CSC1=C(C#N)C(c2sccc2C)CC(=O)N1 (stereo unspecified),1.13 (inactive)
15,COc1ccc2[nH]c(=O)c(CN(Cc3nnnn3CCc3ccccc3)CC3CCCO3)cc2c1 (stereo unspecified),2.03 (active)
16,CC12CN3CC(C)(CN(C1)C3c1ccc(Cl)cc1Cl)C2=O (stereo unspecified),1.04 (inactive)
17,CCc1c(O)nc(SCC(=O)N2CCCCC2)n(-c2ccccc2C)c1=O,1.04 (inactive)
18,O=C(Nc1c2c(nn1-c1ccc(F)cc1)CS(=O)C2)C12CC3CC(CC(C3)C1)C2 (stereo unspecified),1.05 (inactive)
19,CCOC(=O)c1sc2nc(CSCC(=O)OCc3ccc(C(=O)OC)o3)[nH]c(=O)c2c1C,1.46 (inactive)
20,C=CCn1c(C(C)NC(=O)CC)nc2ccccc21 (stereo unspecified),1.1 (inactive)
21,COc1ccc2[nH]c(=O)c(CN(CC3CCCO3)C(=O)Nc3ccccc3)cc2c1 (stereo unspecified),2.91 (active)
22,COc1ccc(C(=O)OCC(=O)c2ccc(C)c(S(=O)(=O)N3CCOCC3)c2)cc1OC,1 (inactive)
23,Cn1cccc1C1(C(F)(F)F)NCCNC1=O (stereo unspecified),1.11 (inactive)
24,O=C1CCCC2=C1C(c1cccs1)n1nc(SCc3ccccc3)nc1N2 (stereo unspecified),2.52 (active)
25,CCc1ccc(NC(=O)CSc2nc3ccccc3c(=O)n2CCN2CCOCC2)cc1,1.09 (inactive)
26,COc1cccc(NC(=O)C(C)Oc2ccccc2)c1 (stereo unspecified),1.11 (inactive)

row,Structure (SMILES),fluorescence fold increase
1,CCOc1ccccc1N(CC(=O)Nc1ccccc1C(=O)OC)S(C)(=O)=O,1.11 (inactive)
2,O=C(C1CCC(C(=O)N2CCCC2)CC1)N1CCCC1 (stereo unspecified),1.02 (inactive)
3,CCCCN(CCCC)C(=O)CCS(=O)(=O)c1ccc2c(c1)n(C)c(=O)c(=O)n2C,1.23 (inactive)
4,Cc1ccc(CCn2c3c(c4ccccc42)CN(C)CC3)cn1,1.12 (inactive)
5,Cc1cccc(N2CC(C)Cn3c2nc2c3c(=O)n(CC(=O)OCc3ccccc3)c(=O)n2C)c1 (stereo unspecified),1.1 (inactive)
6,CCOc1ccc(N(CC(=O)OC)S(=O)(=O)c2c(C)noc2C)cc1,1.1 (inactive)
7,C=CCc1cccc2cc(C(=O)OCC)c(=O)oc12,1.21 (inactive)
8,CCOC(=O)CSc1nc2c(c(=O)n(Cc3ccccc3Cl)c(=O)n2C)n1C,1.06 (inactive)
9,CCOc1ccc(C2C(C(=O)NC)=C(C)Nc3nc4ccccc4n32)cc1OC (stereo unspecified),1.15 (inactive)
10,O=C(Nc1cccc(OCC(=O)N2CCOCC2)c1)C1CCCCC1,1.05 (inactive)
11,Cc1cc(O)ccc1-c1cnc2ccccc2n1,1.05 (inactive)
12,CCCn1c(=NC(C)=O)c(C(=O)OCC)cc2c(=O)n3ccccc3nc21,3.86 (active)
13,CCOC(=O)c1nc(-c2ccc3c(c2)OCO3)[nH]c1C,1.4 (inactive)
14,COc1ccc2[nH]c3c(=O)n(Cc4ccco4)cnc3c2c1,3.87 (active)
15,Cc1ccc2c(c1)N(C(=O)CCC(=O)N1CCc3ccccc3C1)CCO2,1.17 (inactive)
16,COc1ccc(C2C(C(=O)N3CCN(c4ccc(OC)cc4)CC3)c3ccccc3C(=O)N2C)cc1 (stereo unspecified),1.12 (inactive)
17,Clc1cccc(-c2nc3nc4ccccc4nc3n2Cc2ccco2)c1,1.65 (inactive)
18,Brc1cnc(N2CCCC2)nc1N1CCCCC1,1.08 (inactive)
19,Cc1c(C(=O)OCc2cc(=O)n3cc(Br)ccc3n2)oc2ccccc12,1.07 (inactive)
20,CC(C)c1nc(N2CCOCC2)c(C#N)c2c1COC(C)(C)C2,2.28 (active)
21,CCCc1cc(=O)oc2c(C)c(O)c(CN3CCCCC3)cc12,2.34 (active)
22,CCOC(=O)C1CCN(C(=O)c2oc3ccc(S(=O)(=O)N4CCCCCC4)cc3c2C)CC1,1.08 (inactive)
23,CN1CCCc2cc(C#N)c(=O)[nH]c21,2.4 (active)
24,Fc1ccc(-c2ccc(-c3nn4c(-c5ccco5)nnc4s3)o2)cc1,1.49 (inactive)
25,CCCc1nc(-c2ccccc2O)n(-c2ccccc2)n1,1.12 (inactive)
26,Cn1c2ccccc2c2c(C(=O)N3CCN(c4ccc(F)cc4)CC3)cn(C3CCCC3)c(=O)c21,1.57 (inactive)

row,Structure (SMILES),fluorescence fold increase
1,COc1ccc(CCn2c(-c3ccco3)nc3nc4ccccc4nc32)cc1OC,1.07 (inactive)
2,Cc1nn2c3ccccc3nc2n(C)c1=O,0.93 (inactive)
3,COc1ccc2oc(=O)c(C(=O)N3CCCc4ccccc43)cc2c1,1.09 (inactive)
4,O=C1CC(c2cccc(F)c2)C2=C(CCCC2=O)N1 (stereo unspecified),1.17 (inactive)
5,CCc1ccc2oc(-c3ccc(N)cc3)nc2c1,2.12 (active)
6,O=C(OC1CCOC1=O)c1ccc(-c2nc3ccccc3s2)s1 (stereo unspecified),5 (active)
7,CCN(CC)Cc1c(C(=O)OC)nnn1-c1nonc1N,1.05 (inactive)
8,COc1ccc(-c2c3c(=O)n(C)c(=O)n(C)c3cn2NC(C)=O)cc1,2.81 (active)
9,C=CCSC1=C(C#N)C(c2cc(Br)c(O)c(OC)c2)CC(=O)N1 (stereo unspecified),1.07 (inactive)
10,Cn1c(=O)oc2cc(S(=O)(=O)N3CCC(C(=O)Nc4ccc(OC(F)(F)F)cc4)CC3)ccc21,0.99 (inactive)
11,CCCOC(=O)CC1C(=O)NCCN1Cc1ccc(F)cc1 (stereo unspecified),1.06 (inactive)
12,COCCCn1c(CCC(=O)O)ccc1-c1ccc(F)cc1,3.84 (active)
13,Cc1nc2nc(COc3ccccc3)[nH]n2c(=O)c1C,1.17 (inactive)
14,N#C/C=C1\Sc2ccccc2C(=O)N1CC(=O)N1CCN(S(=O)(=O)c2ccccc2)CC1,1.1 (inactive)
15,CCSc1nc(C)nc2c1oc1ccccc12,1.02 (inactive)
16,Cc1ccc(C(=O)COc2cccc(NC(=O)c3ccco3)c2)cc1,1.18 (inactive)
17,CCCc1nc2ccccc2c(C(=O)OCc2nnc(-c3cc(OC)c(OC)c(OC)c3)o2)c1CC,1.12 (inactive)
18,O=C(O)Cc1ccc(NC(=O)C2CCCCC2C(=O)O)cc1 (stereo unspecified),1.09 (inactive)
19,COc1ccc(CC(=O)Nc2ccc(-c3nnc(-c4ccccc4)o3)cc2)cc1,2.23 (active)
20,O=C(Cn1cnc2c(nnn2-c2ccccc2)c1=O)N1CCC(Cc2ccccc2)CC1,1.07 (inactive)
21,CCOC(=O)C1CCCCN1Cc1ccc(OC)c(OC)c1OC (stereo unspecified),1.06 (inactive)
22,CCOc1ccc2nc(NCCNS(=O)(=O)c3ccccc3)c(C#N)cc2c1,3.3 (active)
23,O=C(Nc1ccncc1)c1cc2ccccc2o1,1.02 (inactive)
